# Test results from PubChem BioAssay AID720568 (Broad Institute, 2013).
# Measured potencies and affinities stand elsewhere. Activity calls are given as the source filed them. The rule behind the calls is not given here.
# Assay: HepG2 cell cytotoxicity, dose response, cytotoxicity control, dry powder samples (AID 720568)
row,Compound,outcome
1,c1ccc(CSc2nnc(-c3ccccc3)o2)cc1,inactive
2,COc1ccc(CSc2nnc(-c3ccccc3)o2)cc1,inactive
